Measured values taken from PMC13494018.
Values without a mark were called inactive. No rule for the calls is given here.

PDL1, Q9NZQ7, sequence (Q9NZQ7 whole entry): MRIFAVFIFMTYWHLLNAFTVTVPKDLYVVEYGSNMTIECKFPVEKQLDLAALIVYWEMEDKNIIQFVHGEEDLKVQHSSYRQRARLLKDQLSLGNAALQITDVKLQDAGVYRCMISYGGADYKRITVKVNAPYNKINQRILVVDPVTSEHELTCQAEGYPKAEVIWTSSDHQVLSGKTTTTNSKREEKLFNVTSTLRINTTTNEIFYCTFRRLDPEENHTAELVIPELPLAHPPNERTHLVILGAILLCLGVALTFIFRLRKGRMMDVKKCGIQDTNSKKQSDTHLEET
CD276, Q5ZPR3, sequence (Q5ZPR3 whole entry): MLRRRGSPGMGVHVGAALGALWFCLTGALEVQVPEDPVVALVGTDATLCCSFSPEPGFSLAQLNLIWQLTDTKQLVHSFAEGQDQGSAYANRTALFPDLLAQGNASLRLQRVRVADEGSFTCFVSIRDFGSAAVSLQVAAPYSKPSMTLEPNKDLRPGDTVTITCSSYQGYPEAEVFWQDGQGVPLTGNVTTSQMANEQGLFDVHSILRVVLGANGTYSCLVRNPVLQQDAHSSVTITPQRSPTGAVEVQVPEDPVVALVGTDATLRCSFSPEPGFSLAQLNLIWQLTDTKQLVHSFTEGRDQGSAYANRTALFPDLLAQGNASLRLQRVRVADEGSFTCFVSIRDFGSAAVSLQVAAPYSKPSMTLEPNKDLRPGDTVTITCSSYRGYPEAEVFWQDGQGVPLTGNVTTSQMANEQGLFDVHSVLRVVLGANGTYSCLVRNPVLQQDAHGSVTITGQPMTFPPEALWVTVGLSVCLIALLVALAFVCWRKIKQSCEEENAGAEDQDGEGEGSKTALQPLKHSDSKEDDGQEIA

B1: d8r1_design_ppi_536_dldesign_0_cycle1_af2pred (protein)
chain: NKDKEIAELLLKLAEAAKEDPEKALKIAEEIEKLGNKEFGGALKTLLELAVAEKGKAGENAKAAAIVLSTSRAEDLLAK
**Q.** B1 was tested. Which “binding in a display sort” value (PDL1, Q9NZQ7) did it give?
**A.** not found

B2: d6r1_design_ppi_1169_dldesign_0_cycle1_af2pred (protein)
chain: ELEEEVERAVEEAREAAERAREAGKANPALAPQLEAVVRFLETAAEYARESGEEGTEALKEAVEAARGMAEAALAA
**Q.** B2 was tested. Which “binding in a display sort” value (CD276, Q5ZPR3) did it give?
**A.** not found

B3: d6r1_design_ppi_1028_dldesign_0_cycle0_af2pred (protein)
chain: AAAIAATKAELAKGKALLAKAKAAPAAAWNEALAAELRAAANALNRAATALLAAGGDTALAVEATETAVELLKAAGEINRA
**Q.** B3 was tested. Which “binding in a display sort” value (CD276, Q5ZPR3) did it give?
**A.** binds (active)

B4: d8r1_design_ppi_1339_dldesign_0_cycle1_af2pred (protein)
chain: AEAWLAEIREIVSRAVEAAQAGDVETLEAAVEEARALAERAPPEVRPAAENAAAFNQLLLELTKERLAEKA
**Q.** Which “binding in a display sort” value (PDL1, Q9NZQ7) does the source give for B4 here?
**A.** binds (active)

B5: d8r1_design_ppi_671_dldesign_0_cycle1_af2pred (protein)
chain: AESYRAAAAAIAQAAADNPAGAADAAAALVAMAKMSSPEKAAAIAEGVEAVAEGAPADVRALLLAAAAEIKAIV
**Q.** B5 was tested. Which “binding in a display sort” value (PDL1, Q9NZQ7) did it give?
**A.** not found

B6: d6r1_design_ppi_1088_dldesign_0_cycle1_af2pred (protein)
chain: GQAGTAKALINMARIGAKLGEEAYEVLKTIFETLANMIADPAWAEGGRAAREAIYAITMEIDPELAKRVLEEVE
**Q.** Which “binding in a display sort” value (CD276, Q5ZPR3) does the source give for B6 here?
**A.** not found

B7: d8r1_design_ppi_1470_dldesign_0_cycle1_af2pred (protein)
chain: DAAAQAATALQGAKNALAAADLLEAEGTKGALLAAGSLYIAAGEQLATAYTLLGKPEEGKAVAAELNAKGKALLAAA
**Q.** For B7, which “binding in a display sort” value (PDL1, Q9NZQ7) is on record?
**A.** not found

B8: d8r1_design_ppi_1425_dldesign_0_cycle0_af2pred (protein)
chain: STESREKALKAISEKSKAKAKKLAAEDPAKGLALAKNAAKSFKDWAKADPETKETAEAQAKEHEALAKEIAAAA
**Q.** For B8, which “binding in a display sort” value (PDL1, Q9NZQ7) is on record?
**A.** not found

B9: d6r1_design_ppi_1146_dldesign_0_cycle1_af2pred (protein)
chain: AEEEAAKLKAQADGLDTIATALIEQAKTGDAAVARGAAAAAVSLAKKAAELYKRAAKLAGDEKFGKEQAKKQKAKAKEAKEVAEKKAA
**Q.** Which “binding in a display sort” value (CD276, Q5ZPR3) does the source give for B9 here?
**A.** not found

B10: d8r1_design_ppi_1265_dldesign_0_cycle1_af2pred (protein)
chain: SENEEAAKALTRAAEAAARYLAEKYGELAKEAAKLIAKAAEADAETAVKYLEEAVKLLDEAGKKTGATKETDALKAMAEKAAELKKA
**Q.** B10 was tested. Which “binding in a display sort” value (PDL1, Q9NZQ7) did it give?
**A.** binds (active)

B11: d6r1_design_ppi_1043_dldesign_0_cycle1_af2pred (protein)
chain: AQASIQRGAQAANALMAAAAGYYAKKYKGPLGEKAKAAADQAAALAAQSAANPATAQANAQQASALLDELLKEVKAYEE
**Q.** How did the “binding in a display sort” value (CD276, Q5ZPR3) turn out when B11 was run?
**A.** not found

B12: d8r1_design_ppi_509_dldesign_0_cycle1_af2pred (protein)
chain: KDEHFDKMVEYLKKAQEAYNKAVAAAKAGDADAAKAALAKAQEYYDKAIKEAEKYSPEAGAAMKSTKEKSVAIANAAL
**Q.** Which “binding in a display sort” value (PDL1, Q9NZQ7) does the source give for B12 here?
**A.** not found

B13: d8r1_design_ppi_139_dldesign_0_cycle1_af2pred (protein)
chain: AKLIEELKKEAKAVKELAKKGAPAEELDAAVKKLGEAMTKLAKAMATMSPEEKAKARAALAEAAKAAIEAGEVAEKLRAA
**Q.** With B13 as the binder, how does the “binding in a display sort” value (PDL1, Q9NZQ7) read?
**A.** not found

B14: d8r1_design_ppi_530_dldesign_0_cycle0_af2pred (protein)
chain: AAALAAALAAAAEAAAAAEAEAVAAAVSETVAAAARAAIKSFESGANKELAKQAMAAASAAGAAMKAGDTAAAQQYAAQTQALVAQIA
**Q.** How did the “binding in a display sort” value (PDL1, Q9NZQ7) turn out when B14 was run?
**A.** not found

B15: d8r1_design_ppi_1318_dldesign_0_cycle1_af2pred (protein)
chain: SAAAAAAARGEAAVASLTATGAAIVAAAKKDPSEAASMVRAVKNLGQAYANRVPPEYAAKVLAVAATYAAQIAAIM
**Q.** How did the “binding in a display sort” value (PDL1, Q9NZQ7) turn out when B15 was run?
**A.** binds (active)

B16: d6r1_design_ppi_1117_dldesign_0_cycle0_af2pred (protein)
chain: SQQQTQQAQQQAQATIAQTQAARDELKKLAADPEARAAAESAAQQLAVAQDLNASGTLVGAQAALAMAQQALAVATATLAKAKAA
**Q.** Which “binding in a display sort” value (CD276, Q5ZPR3) does the source give for B16 here?
**A.** not found

B17: d8r1_design_ppi_286_dldesign_0_cycle1_af2pred (protein)
chain: SNEEKAEDLRFMARAVLGVGATASAAETAAFLNDVAAAAARLDPEAGAAVAAIGAAAAASGDAKAAAKAAAAVLEAAAEEFL
**Q.** For B17, which “binding in a display sort” value (PDL1, Q9NZQ7) is on record?
**A.** binds (active)

B18: d8r1_design_ppi_869_dldesign_0_cycle0_af2pred (protein)
chain: SEDAQSAVRFAQNTLETAKRKAAEDPARGRQIAANLATAAATAAAKFAGLPEAATLKALQAQAAALAAALA
**Q.** For B18, which “binding in a display sort” value (PDL1, Q9NZQ7) is on record?
**A.** not found

B19: d8r1_design_ppi_1324_dldesign_0_cycle1_af2pred (protein)
chain: AAAKLAALKKEIKALIGAAAAYQIAKDSSKLDEYVAKANKLIALADKDPVAAAKETAKLAEEAGDEETAKKAKEAAKEAKKL
**Q.** B19 was tested. Which “binding in a display sort” value (PDL1, Q9NZQ7) did it give?
**A.** not found

B20: d8r1_design_ppi_1356_dldesign_0_cycle1_af2pred (protein)
chain: DPELIARTALSAAVMLEKGVAGTPEAALNAADGSALLLESKAESFGSEELKELAKKAKEAAKKIKADPEAGKKALREVAEELKKLAE
**Q.** For B20, which “binding in a display sort” value (PDL1, Q9NZQ7) is on record?
**A.** not found

B21: d6r1_design_ppi_1105_dldesign_0_cycle1_af2pred (protein)
chain: AEKERLKEAAKRSAEKARELAKAGYALGAKAAILAAVRAAKEAGDAELVKEVLEVAKEAAKHPEVKPALEEAKKALEEVKK
**Q.** For B21, which “binding in a display sort” value (CD276, Q5ZPR3) is on record?
**A.** not found

B22: d6r1_design_ppi_973_dldesign_0_cycle1_af2pred (protein)
chain: EQKKAAEEAAKAIKEAAKKAKELGDEATANGLQAIATALKNAVEAGDYKAAAELAKIGAAQAATLPELAPLAKKIEKLAKKIEE
**Q.** Which “binding in a display sort” value (CD276, Q5ZPR3) does the source give for B22 here?
**A.** not found

B23: d8r1_design_ppi_167_dldesign_0_cycle1_af2pred (protein)
chain: SKEERYKKAAEWLAETSKKAIALRKANPAVAPLAIKMHGAAAHAAAALVAGDEEKAEEYKKKSEEYLKEAEAAIA
**Q.** How did the “binding in a display sort” value (PDL1, Q9NZQ7) turn out when B23 was run?
**A.** not found

B24: d6r1_design_ppi_1056_dldesign_0_cycle0_af2pred (protein)
chain: AAAAAAAAQAETDALADEARELAAKAAEKIDPEKGALLKELTDYYAAKARSGTDEAGRTGLRALLSAARNIVS
**Q.** With B24 as the binder, how does the “binding in a display sort” value (CD276, Q5ZPR3) read?
**A.** not found

B25: d8r1_design_ppi_310_dldesign_0_cycle0_af2pred (protein)
chain: SRARALASIAALAELAAELAEENPASGAQLGKVVASALAALGLTDEAARVAAASPADLKAVMREVAAAARAAAAALA
**Q.** For B25, which “binding in a display sort” value (PDL1, Q9NZQ7) is on record?
**A.** not found

B26: d6r1_design_ppi_1193_dldesign_0_cycle1_af2pred (protein)
chain: MEELKKLKEEAEKLFQKARDIMPQAVKAGNEAVSKVVEAQKYATEAAKLAKEGGDLEEAKKKYEKAKKYYEEALKLIAA
**Q.** For B26, which “binding in a display sort” value (CD276, Q5ZPR3) is on record?
**A.** not found

B27: d8r1_design_ppi_1447_dldesign_0_cycle1_af2pred (protein)
chain: SEAEDIASFARMATTAAASAAKKDIASAKTLMDAVAKLPGAAAHVTAAGNAAIAAAATVDPARAAELAAYLAARLAAL
**Q.** B27 was tested. Which “binding in a display sort” value (PDL1, Q9NZQ7) did it give?
**A.** not found

B28: d8r1_design_ppi_869_dldesign_0_cycle1_af2pred (protein)
chain: SEEAQAAVRFARNLLEVARLRAEEDPARGRAIAANLEVAARTLAEKHAGLPEAEELRRLAAEAAALAAELA
**Q.** For B28, which “binding in a display sort” value (PDL1, Q9NZQ7) is on record?
**A.** binds (active)

B29: d6r1_design_ppi_1068_dldesign_0_cycle0_af2pred (protein)
chain: MAAELTAKAQEAVERAAAAEAAGLKEAATLYLKAAAYYHAGAVNPATAAENAAKGEEYLAQAEALEKAAA
**Q.** B29 was tested. Which “binding in a display sort” value (CD276, Q5ZPR3) did it give?
**A.** not found

B30: d6r1_design_ppi_911_dldesign_0_cycle1_af2pred (protein)
chain: GAAERTGRALANTAVAFAKSGSEEEAVAFATQMAEQIAALPGAEAAVARMAEELAKVLSPEAAAKVREAAAAILAKAAA
**Q.** B30 was tested. Which “binding in a display sort” value (CD276, Q5ZPR3) did it give?
**A.** not found

B31: d6r1_design_ppi_1068_dldesign_0_cycle1_af2pred (protein)
chain: APAVLLAQAQKSAELALKALELGYNEAAVLFLQAASYFFAGAVNPATAATYAAKGVELIEKGLALLKAAS
**Q.** For B31, which “binding in a display sort” value (CD276, Q5ZPR3) is on record?
**A.** not found

B32: d6r1_design_ppi_1033_dldesign_0_cycle1_af2pred (protein)
chain: AAEEEAKNAQVRQLAAQAFSYNLLADAAKQLAAAKGPEYEAKAKEYQAKAAAYKAEAEALNPEVFAAALAEVQAKYDAAL
**Q.** B32 was tested. Which “binding in a display sort” value (CD276, Q5ZPR3) did it give?
**A.** not found

B33: d6r1_design_ppi_1061_dldesign_0_cycle1_af2pred (protein)
chain: AAAALAAAAAIAATLLAAGKAGDAATAAAALYGAALVLALADPAYAEVYDAVARAVSPAARAAGGAAAIALLAAAQA
**Q.** Which “binding in a display sort” value (CD276, Q5ZPR3) does the source give for B33 here?
**A.** not found

B34: d8r1_design_ppi_509_dldesign_0_cycle0_af2pred (protein)
chain: SDEKWAAAAAHMGAAQKAADAAVAAAAAGNTAAAKAAQAEAAAHYDKAAEEAKEYSPEAGAAMKSTREATVALINAKL
**Q.** How did the “binding in a display sort” value (PDL1, Q9NZQ7) turn out when B34 was run?
**A.** not found

B35: d8r1_design_ppi_134_dldesign_0_cycle1_af2pred (protein)
chain: AAAEAAREAVRAAAAAAREAAAKMSPSKAKAVESIVERTTRVADELIAAGDYRTAVRAAASAEAAAKTLLEVDK
**Q.** How did the “binding in a display sort” value (PDL1, Q9NZQ7) turn out when B35 was run?
**A.** binds (active)

B36: d8r1_design_ppi_1425_dldesign_0_cycle1_af2pred (protein)
chain: SVEERKKRAEAIAKRSRAVARALAAADPARGIALAESAAVSFEKWAELYPEIKEFAEALAAEHRALAAEIRAAA
**Q.** For B36, which “binding in a display sort” value (PDL1, Q9NZQ7) is on record?
**A.** not found

B37: d6r1_design_ppi_1193_dldesign_0_cycle0_af2pred (protein)
chain: EEERQQLLAEAEALFARANALLPAAAAAGSEATALVVESLEYASKAARLAREGGDLEEAQKLLEKAKKYLAEAEKLIAA
**Q.** How did the “binding in a display sort” value (CD276, Q5ZPR3) turn out when B37 was run?
**A.** not found

B38: d6r1_design_ppi_1013_dldesign_0_cycle0_af2pred (protein)
chain: SAEVQALLEEARRHIARAQKLLVAGNKEEALKEAEEAKKLAEEAKKLAADDPELAKSAEGLIKLAEAVIESAKA
**Q.** B38 was tested. Which “binding in a display sort” value (CD276, Q5ZPR3) did it give?
**A.** not found

B39: d6r1_design_ppi_1153_dldesign_0_cycle0_af2pred (protein)
chain: TEAAAALLRKTIAALERRVERAPEMSLEEAKALAESAKVLLEAGKAVPEVAAAAEELYKRAEEVAKKKAEEAAA
**Q.** B39 was tested. Which “binding in a display sort” value (CD276, Q5ZPR3) did it give?
**A.** not found
